Source: PubChem (The Scripps Research Institute Molecular Screening Center)
IDE inh – cellular human IDE inhibition; AID 434962; P14735; inhibition, % at 5.59 µM; 0.41% of 320,000 active; HEK cells, FAbetaB cleavage, fluorescence polarization;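 active means percent inhibition above the average of all tested compounds plus 3 SD, set per screening campaign, cut at about 16% in these data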;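 further: IDE supplied by intact live HEK cells; FP after avidin binding of uncleaved biotin substrate so inhibition keeps polarization high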
NOD2 RIPK2 PPI – inhibitors of human NOD2-RIPK2 interaction; inhibition, % at 4.98 µM; CHO BLA complementation NOD2-RIPK2, CCF4 ratio; O43353; 0.38% of 360,000 active; in the data active means inhibition above about 21%
TLR9-MyD88 block – inhibitors of human TLR9-MyD88 binding; CHO BLA complementation TLR9-MyD88, CCF4 FRET ratio; inhibition, % at 4.98 µM; 0.21% of 340,000 active; AID 504734;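 active means inhibition above the mean over all tested compounds plus 3 SD, cut at about 21% in these data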
TLR4 MyD88 comp – TLR4-MyD88 interaction inhibition in cells | O00206+Q99836 | HeLa CL3-4 TLR4/MyD88 BLA complementation, FRET ratio | inhibition, % at 8.4 µM | 0.18% of 200,000 active; in the data active means inhibition above about 25%
IDE cell activ – IDE (human) activation, cell-based; HEK cells, FAbeta-B cleavage, fluorescence polarization; 0% vehicle, 100% cell-free pure enzyme wells; P14735; activation, % at 5.96 µM; 0.073% of 340,000 active;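 active means activation above the mean of all tested compounds plus 3 SD, set per screening campaign, cut at about 17% in these data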
TLR9-MyD88 cf – confirmation of human TLR9-MyD88 binding inhibitors; 51% of 680 active; shares compounds with TLR9-MyD88 block; AID 540250; CHO TLR9/MyD88 BLA complementation, CCF4 FRET ratio; inhibition, % at 4.98 µM;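 active means mean inhibition across three repeats above about 21% taken from the earlier screen, limit read from the data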;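 further: blue over green emission ratio reports constitutive TLR9 MyD88 association via BLA complementation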
Target sequence (Q9NR96 whole entry, looked up): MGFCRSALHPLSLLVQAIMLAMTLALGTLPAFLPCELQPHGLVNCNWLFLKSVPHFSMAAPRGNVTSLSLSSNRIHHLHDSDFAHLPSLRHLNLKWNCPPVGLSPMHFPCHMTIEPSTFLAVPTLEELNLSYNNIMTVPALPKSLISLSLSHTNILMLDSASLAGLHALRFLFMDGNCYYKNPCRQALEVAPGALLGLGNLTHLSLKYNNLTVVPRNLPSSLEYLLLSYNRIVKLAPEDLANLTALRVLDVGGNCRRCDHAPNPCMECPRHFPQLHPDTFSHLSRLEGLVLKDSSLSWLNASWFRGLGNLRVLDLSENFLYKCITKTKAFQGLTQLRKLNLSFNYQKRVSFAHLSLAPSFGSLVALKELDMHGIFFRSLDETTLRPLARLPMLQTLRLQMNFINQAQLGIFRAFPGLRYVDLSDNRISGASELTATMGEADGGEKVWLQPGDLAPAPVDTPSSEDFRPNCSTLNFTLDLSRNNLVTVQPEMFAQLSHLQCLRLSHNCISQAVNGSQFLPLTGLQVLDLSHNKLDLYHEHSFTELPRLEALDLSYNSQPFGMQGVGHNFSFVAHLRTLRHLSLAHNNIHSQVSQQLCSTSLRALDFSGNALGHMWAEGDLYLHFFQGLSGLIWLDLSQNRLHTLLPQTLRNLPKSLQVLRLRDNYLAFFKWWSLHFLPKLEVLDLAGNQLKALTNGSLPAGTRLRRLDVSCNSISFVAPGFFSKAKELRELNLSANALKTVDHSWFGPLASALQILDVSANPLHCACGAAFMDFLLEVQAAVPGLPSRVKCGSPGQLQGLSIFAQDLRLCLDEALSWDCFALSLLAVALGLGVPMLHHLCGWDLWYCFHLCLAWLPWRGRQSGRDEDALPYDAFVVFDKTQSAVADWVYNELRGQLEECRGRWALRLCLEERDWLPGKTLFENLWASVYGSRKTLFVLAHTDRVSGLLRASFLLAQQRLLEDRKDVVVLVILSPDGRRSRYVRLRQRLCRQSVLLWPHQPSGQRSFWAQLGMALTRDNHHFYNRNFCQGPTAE
BLA counter-1 – counter-screen for TLR9-MyD88 inhibitors: non-selective beta-lactamase inhibitors | shares compounds with TLR9-MyD88 block | CHO-BLA cells, CCF4 FRET ratio, BLA reporter | inhibition, % at 4.98 µM | 7% of 680 active;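 active means mean inhibition above a 50% cutoff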;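 further: counterscreen of TLR9-MyD88 hits on CMV-driven BLA in CHO-K1 cells; higher means less blue over green ratio so more BLA blockade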
TLR9 CHO cytotox – counter-screen for TLR9-MyD88 inhibitors: cytotoxicity in CHO cells. shares compounds with TLR9-MyD88 block. luminescence. inhibition, % at 4.98 µM. 39% of 680 active. AID 588336; in the data active means inhibition above about 11%
NOD2-RIPK2 conf – confirmation of human NOD2-RIPK2 interaction inhibitors | 70% of 1,200 active | CHO cells, NOD2-RIPK2 BLA complementation, CCF4 FRET | inhibition, % at 4.98 µM | shares compounds with NOD2 RIPK2 PPI;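 active means mean inhibition across replicates above a set limit taken from the earlier primary screen, cut at about 21% in these data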
BLA counter-2 – counter-screen for NOD2-RIPK2 interaction inhibitors: BLA reporter; CHO BLA reporter, CCF4 FRET ratio, counterscreen; shares compounds with NOD2 RIPK2 PPI; 57% of 1,200 active; inhibition, % at 4.98 µM; AID 624371;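 active means mean inhibition above the low-control mean inhibition plus three low-control SD, cut at about 11% in these data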
A number is an active result; n = inactive; x = not tested or not shown. In the library only some 0.87% were active in any assay of this set; here they are far more common.

SMILES	IDE inh	NOD2 RIPK2 PPI	TLR9-MyD88 block	TLR4 MyD88 comp	IDE cell activ	TLR9-MyD88 cf	BLA counter-1	TLR9 CHO cytotox	NOD2-RIPK2 conf	BLA counter-2
CCOc1ccc(N2C(=O)/C(=C/c3cccs3)N(CC(=O)OC)C2=S)cc1	n	n	n	n	n	x	x	x	x	x
O=C(C#Cc1ccccc1)c1ccco1	n	78	30	x	n	48	n	97	83	18
Cc1ccc(C)c(-n2nnnc2SCC(=O)NNC(=O)c2ccco2)c1	n	n	n	n	n	x	x	x	x	x
O=C(/C=C/c1cccc(Cl)c1)c1ccc([N+](=O)[O-])o1	n	52	26	x	n	21	n	96	88	19
O=C1Nc2ccccc2-c2nnnn2C1N1CCCC1 (configuration not stated)	x	n	x	x	x	x	x	x	x	x
Cn1c(CN2CCOCC2)nnc1SCc1ccccc1	n	n	n	n	n	x	x	x	x	x
O=C(Nc1ccc(Br)cc1)C1OCCc2ccccc21 (configuration not stated)	n	n	n	x	n	x	x	x	x	x
O=c1c(Cl)c(Cl)cnn1Cc1nnc(-c2ccccc2Br)o1	x	27	21	n	n	29	n	101	46	11
COC(=O)c1c(-c2ccc(N(C)C)cc2)sc2ccc(OC)cc12	n	38	28	x	n	35	n	n	49	66
C/C(=N/Nc1ccc([N+](=O)[O-])cc1)c1ccc(C)cc1C	n	n	22	n	n	n	n	n	x	x
CN(C)c1ccc(/C=C/c2ccc3ccccc3n2)cc1	n	46	28	x	n	38	53	53	58	71
NC(=S)N/N=C/c1ccc(-c2ccc(Cl)c(Cl)c2)o1	n	n	n	n	n	x	x	x	x	x
CC(C)NCC1CCc2cc(CO)c([N+](=O)[O-])cc2N1 (configuration not stated)	n	n	n	x	n	x	x	x	x	x
O=[N+]([O-])c1ccc(Cl)c(/C=N/n2c(-c3cccnc3)n[nH]c2=S)c1	n	x	x	n	x	x	x	x	x	x
O=C(NCc1ccccc1C(F)(F)F)c1cccc2c1C(=O)c1ccc(N3CCC(N4CCCCC4)CC3)cc1S2(=O)=O	x	68	30	x	x	30	n	n	73	70
COc1cc2c(cc1OC)C(COc1cc(C)cc(C)c1)N(C(C)=O)CC2 (configuration not stated)	n	n	n	x	n	x	x	x	x	x
CCOC(=O)COc1ccccc1/C=C\[N+](=O)[O-]	n	87	33	n	n	47	n	96	x	x
CCOC(=O)c1sc(-c2ccc(C(F)(F)F)cc2)nc1O	n	25	28	x	n	n	n	n	65	67
CCOC(=O)N1CCN(CC(O)COCc2ccccc2)CC1 (configuration not stated)	n	n	n	n	n	x	x	x	x	x
Cc1ccc(-n2nc3c(c2NC(=O)c2ccccc2)CS(=O)(=O)C3)cc1C	n	n	n	x	n	x	x	x	x	x
CC(C)(C)c1ccc(C2=CC(c3ccccc3F)n3ncnc3N2)cc1 (configuration not stated)	n	n	22	x	n	n	n	n	x	x
CCC/C=C/c1ccc(CN2C(C(C)C)C(=O)N(Cc3cn(CCC4OCCCO4)nn3)CCS2(=O)=O)cc1 (configuration not stated)	x	n	n	x	x	x	x	x	x	x
CC(C)CNC(=O)COC(=O)c1c2c(nc3ccccc13)/C(=C\c1cccs1)CC2	x	47	30	x	n	46	54	12	70	77
CCCCOC(=O)NS(=O)(=O)c1sc(CC(C)C)cc1-c1ccc(Cn2c(CC)nc3c(C)cc(C)nc32)cc1	n	x	x	x	x	x	x	x	x	x
COc1ccc(/C=C/c2ccc3c(Br)ccc(O)c3n2)cc1	n	n	n	x	n	x	x	x	x	x
SMILES	IDE inh	NOD2 RIPK2 PPI	TLR9-MyD88 block	TLR4 MyD88 comp	IDE cell activ	TLR9-MyD88 cf	BLA counter-1	TLR9 CHO cytotox	NOD2-RIPK2 conf	BLA counter-2
CC(NC(=O)/C(C#N)=C/c1ccc([N+](=O)[O-])o1)c1ccccc1 (configuration not stated)	n	52	21	x	n	36	n	99	51	34
O=C(c1sc2cccc(F)c2c1Cl)N1CCN(c2ncccn2)CC1	n	n	n	n	n	x	x	x	x	x
CCCCN(CC)CCNC(=O)Cn1cc2c(n1)-c1c(oc(C(=O)N3CCCC3)c1C)CC2	n	n	n	x	n	x	x	x	x	x
CCc1cc2c(-c3ccccc3)cc(=O)oc2cc1OC(C)C(=O)O (configuration not stated)	n	n	n	x	n	x	x	x	x	x
OCCN(CCO)c1nc(N2CCCCC2)c2nc(N(CCO)CCO)nc(N3CCCCC3)c2n1	n	36	25	n	n	n	n	n	47	51
COc1cc2oc3cc(C#Cc4ccc(N)cc4)ccc3c(=O)c2cc1OC	n	26	38	x	n	40	n	n	54	58
O=[N+]([O-])c1c(Nc2ccccc2O)cc(Cl)c2nonc12	x	83	33	x	n	56	n	100	97	n
COc1ccccc1CNC(=O)CCN1C(=O)c2ccccc2C1=O	n	n	n	x	n	x	x	x	x	x
CN(C)S(=O)(=O)c1ccc(N2CCCC2)c(C(=O)NNC(=O)c2ccc(Br)cc2)c1	n	n	n	x	n	x	x	x	x	x
Cc1ccc(CN2C(=O)N/C(=C\c3ccc(N4CCOCC4)cc3)C2=O)cc1	n	n	n	n	n	x	x	x	x	x
Cc1ccc(-n2nc3c(c2NC(=O)c2c(F)cccc2Cl)CS(=O)(=O)C3)cc1C	n	n	22	x	n	n	n	n	x	x
Fc1ccccc1N1CCN(Cc2cc(-c3ccccc3)on2)CC1	n	n	21	x	n	n	n	n	x	x
CN(c1ccccc1)S(=O)(=O)c1ccc(NC(=O)c2nc(S(C)(=O)=O)ncc2Cl)cc1	n	100	58	x	n	52	n	103	93	51
CC(C)Oc1cc(F)ccc1-c1cc(C(=O)NCc2ccccc2)[nH]n1	x	n	x	x	x	x	x	x	x	x
O=c1c(Br)ccc(Br)cc1Br	x	85	66	x	n	68	n	98	101	48
C=CCCCCCCCCc1nc(SCC(=O)O)n[nH]1	n	n	32	x	n	n	n	n	x	x
Cc1cccc(N2CCN(C(=O)NCc3ccc(F)cc3)CC2)c1C	n	n	n	x	n	x	x	x	x	x
O=C(CN1C(=O)NC2(CCCCC2)C1=O)Oc1ccc2c(C(F)(F)F)cc(=O)oc2c1	n	67	43	x	n	36	n	n	63	67
c1ccc(Nc2ccccc2Nc2ccccn2)nc1	n	n	n	n	n	x	x	x	x	x
COc1cccc(CN2CCNC(=O)C2CC(=O)NCCn2ccc3ccccc32)c1OC (configuration not stated)	n	n	n	n	n	x	x	x	x	x
